{"source": "paper PMC7862700", "about": "“An all-to-all approach to the identification of sequence-specific readers for epigenetic DNA modifications on cytosine”", "assay_in_all_cases": "DAPPL (digital affinity profiling via proximity ligation, sequencing); 10 mM Tris-HCl pH 7.5, 50 mM NaCl, 1 mM DTT, 4% glycerol, room temperature, 30 min; GST-TFs on glutathione beads, 16-mer random dsDNA library, 0.1% formaldehyde crosslink after washing; high values mean tight binding", "key": {"FEV": {"molecular_target": "T1, FEV (Homo sapiens, UniProt Q99581 1-238)", "T1 sequence": "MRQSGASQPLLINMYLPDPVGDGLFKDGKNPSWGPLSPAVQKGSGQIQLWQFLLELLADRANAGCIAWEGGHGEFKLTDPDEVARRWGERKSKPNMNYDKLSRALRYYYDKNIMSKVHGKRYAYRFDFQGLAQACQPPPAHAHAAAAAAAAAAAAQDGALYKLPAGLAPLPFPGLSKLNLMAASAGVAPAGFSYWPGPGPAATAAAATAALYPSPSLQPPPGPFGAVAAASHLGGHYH", "conditions": "protein: recombinant; tags: N-terminal GST; dsDNA, one strand shown", "procedure,_shortened": "(§1)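 Yeast served to express human transcription factors as GST fusions, which were then captured on glutathione beads and labelled with DNA barcodes. Pooled with a tag-only sample, they were incubated with 200 nmole of a 16-mer random double-stranded DNA library for 30 min at room temperature in Tris/NaCl/DTT/glycerol buffer, washed, crosslinked with 0.1% formaldehyde, ligated by proximity, amplified by PCR and sequenced. Dividing each hexamer's read frequency for a factor by its frequency for the tag-only sample gives the binding signal.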"}, "ETV5": {"molecular_target": "ETV5 (Homo sapiens, UniProt P41161 1-510)", "sequence (P41161 whole entry)": "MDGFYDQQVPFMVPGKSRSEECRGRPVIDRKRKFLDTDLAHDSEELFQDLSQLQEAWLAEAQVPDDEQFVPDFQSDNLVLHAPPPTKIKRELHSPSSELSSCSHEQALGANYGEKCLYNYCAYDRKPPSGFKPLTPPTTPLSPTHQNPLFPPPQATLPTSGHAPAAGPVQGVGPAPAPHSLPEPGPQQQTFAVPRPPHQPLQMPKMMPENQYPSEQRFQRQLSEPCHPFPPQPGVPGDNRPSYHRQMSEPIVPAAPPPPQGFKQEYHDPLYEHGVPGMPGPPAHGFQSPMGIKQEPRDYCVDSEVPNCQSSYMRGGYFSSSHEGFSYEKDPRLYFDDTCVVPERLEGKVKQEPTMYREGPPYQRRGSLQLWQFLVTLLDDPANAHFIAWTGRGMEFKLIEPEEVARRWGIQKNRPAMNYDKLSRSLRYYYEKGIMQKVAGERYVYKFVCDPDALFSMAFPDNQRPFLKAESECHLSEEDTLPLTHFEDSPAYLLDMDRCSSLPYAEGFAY", "conditions": "protein: recombinant; tags: N-terminal GST; dsDNA, one strand shown", "procedure,_shortened": "as §1"}, "HSF1": {"molecular_target": "HSF1 (Homo sapiens, UniProt Q00613 1-529)", "sequence (Q00613 whole entry)": "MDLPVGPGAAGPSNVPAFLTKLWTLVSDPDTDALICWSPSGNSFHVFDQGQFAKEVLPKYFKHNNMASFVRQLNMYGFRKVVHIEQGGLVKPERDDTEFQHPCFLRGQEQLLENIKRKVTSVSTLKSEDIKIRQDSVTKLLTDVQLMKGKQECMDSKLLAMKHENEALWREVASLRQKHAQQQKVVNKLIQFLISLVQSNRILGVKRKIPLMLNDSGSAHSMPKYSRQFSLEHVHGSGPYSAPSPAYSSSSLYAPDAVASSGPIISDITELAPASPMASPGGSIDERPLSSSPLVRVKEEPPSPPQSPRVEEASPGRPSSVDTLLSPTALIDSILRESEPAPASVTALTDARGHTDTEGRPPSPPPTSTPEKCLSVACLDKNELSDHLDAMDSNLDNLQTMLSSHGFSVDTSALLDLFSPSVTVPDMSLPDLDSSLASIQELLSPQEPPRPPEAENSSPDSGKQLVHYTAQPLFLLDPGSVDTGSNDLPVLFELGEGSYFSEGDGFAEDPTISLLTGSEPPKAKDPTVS", "conditions": "protein: recombinant; tags: N-terminal GST; chain copies: 3; dsDNA, one strand shown", "procedure,_shortened": "as §1"}, "SPIC": {"molecular_target": "T2, SPIC (Homo sapiens, UniProt Q8N5J4 1-248)", "T2 sequence": "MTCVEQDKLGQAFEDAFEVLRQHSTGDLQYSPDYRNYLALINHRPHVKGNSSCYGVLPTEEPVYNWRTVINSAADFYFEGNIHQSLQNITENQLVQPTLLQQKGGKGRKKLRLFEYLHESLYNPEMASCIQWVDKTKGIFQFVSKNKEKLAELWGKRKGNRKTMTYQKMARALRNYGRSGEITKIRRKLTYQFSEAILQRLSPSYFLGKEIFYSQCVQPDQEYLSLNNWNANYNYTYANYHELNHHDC", "conditions": "protein: recombinant; tags: N-terminal GST; dsDNA, one strand shown", "procedure,_shortened": "as §1"}, "ELF4": {"molecular_target": "ELF4 (Homo sapiens, UniProt Q99607 1-663)", "sequence (Q99607 whole entry)": "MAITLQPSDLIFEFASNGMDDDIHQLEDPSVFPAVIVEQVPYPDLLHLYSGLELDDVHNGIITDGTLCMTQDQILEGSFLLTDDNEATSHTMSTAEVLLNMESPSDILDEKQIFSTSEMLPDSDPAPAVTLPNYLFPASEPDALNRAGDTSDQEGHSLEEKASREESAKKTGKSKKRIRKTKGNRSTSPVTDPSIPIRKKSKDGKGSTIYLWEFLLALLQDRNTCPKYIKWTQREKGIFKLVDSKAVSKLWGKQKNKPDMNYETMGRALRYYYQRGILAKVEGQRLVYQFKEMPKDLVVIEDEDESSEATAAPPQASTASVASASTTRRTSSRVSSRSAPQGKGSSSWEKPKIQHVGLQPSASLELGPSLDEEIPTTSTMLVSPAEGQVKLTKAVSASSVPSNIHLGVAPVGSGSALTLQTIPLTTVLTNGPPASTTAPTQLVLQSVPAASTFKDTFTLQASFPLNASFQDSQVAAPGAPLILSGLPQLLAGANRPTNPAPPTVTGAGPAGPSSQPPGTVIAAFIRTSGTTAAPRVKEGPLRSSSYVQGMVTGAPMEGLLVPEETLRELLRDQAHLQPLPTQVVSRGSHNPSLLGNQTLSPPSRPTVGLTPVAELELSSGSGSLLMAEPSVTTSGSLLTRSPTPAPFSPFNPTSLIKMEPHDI", "conditions": "protein: recombinant; tags: N-terminal GST; dsDNA, one strand shown", "procedure,_shortened": "as §1"}, "ELK4": {"molecular_target": "T3, ELK4 (Homo sapiens, UniProt P28324-2 1-405)", "T3 sequence": "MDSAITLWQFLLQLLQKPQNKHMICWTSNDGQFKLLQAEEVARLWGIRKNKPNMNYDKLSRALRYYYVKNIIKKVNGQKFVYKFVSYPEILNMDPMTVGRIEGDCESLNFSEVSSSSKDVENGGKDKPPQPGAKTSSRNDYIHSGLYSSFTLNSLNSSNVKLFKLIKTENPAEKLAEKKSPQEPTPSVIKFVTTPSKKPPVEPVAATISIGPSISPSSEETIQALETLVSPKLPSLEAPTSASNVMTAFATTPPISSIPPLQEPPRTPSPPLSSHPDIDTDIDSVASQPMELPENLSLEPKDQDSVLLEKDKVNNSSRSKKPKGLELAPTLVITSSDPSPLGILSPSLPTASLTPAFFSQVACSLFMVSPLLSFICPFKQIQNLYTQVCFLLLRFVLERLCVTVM", "conditions": "protein: recombinant; tags: N-terminal GST; dsDNA, one strand shown", "procedure,_shortened": "as §1"}, "ETV2": {"molecular_target": "T4, ETV2 (Homo sapiens, UniProt O00321 1-342)", "T4 sequence": "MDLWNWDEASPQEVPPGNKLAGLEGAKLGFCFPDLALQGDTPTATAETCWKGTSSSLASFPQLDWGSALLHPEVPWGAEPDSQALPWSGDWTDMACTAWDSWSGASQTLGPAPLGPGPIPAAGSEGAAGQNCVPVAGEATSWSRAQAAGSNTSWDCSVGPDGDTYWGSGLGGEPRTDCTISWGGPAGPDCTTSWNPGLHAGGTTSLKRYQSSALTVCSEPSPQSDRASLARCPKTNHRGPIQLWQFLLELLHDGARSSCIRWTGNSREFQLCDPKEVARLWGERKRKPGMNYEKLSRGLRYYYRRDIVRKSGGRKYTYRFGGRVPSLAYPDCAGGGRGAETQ", "conditions": "protein: recombinant; tags: N-terminal GST; dsDNA, one strand shown", "procedure,_shortened": "as §1"}, "ELF3": {"molecular_target": "T5, ELF3 (Homo sapiens, UniProt P78545 1-371)", "T5 sequence": "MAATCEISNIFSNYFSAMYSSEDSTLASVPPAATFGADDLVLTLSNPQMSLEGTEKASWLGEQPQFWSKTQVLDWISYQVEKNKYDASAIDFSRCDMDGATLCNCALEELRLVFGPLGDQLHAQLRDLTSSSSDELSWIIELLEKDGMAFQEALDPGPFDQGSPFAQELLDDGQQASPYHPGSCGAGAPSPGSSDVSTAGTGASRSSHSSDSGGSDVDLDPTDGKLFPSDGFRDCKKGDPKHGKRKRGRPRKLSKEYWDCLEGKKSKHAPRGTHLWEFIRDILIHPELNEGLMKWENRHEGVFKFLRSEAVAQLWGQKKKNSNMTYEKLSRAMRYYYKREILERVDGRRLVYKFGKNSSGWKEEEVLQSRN", "conditions": "protein: recombinant; tags: N-terminal GST; dsDNA, one strand shown", "procedure,_shortened": "as §1"}, "CRX": {"molecular_target": "CRX (Homo sapiens, UniProt O43186 1-299)", "sequence (O43186 whole entry)": "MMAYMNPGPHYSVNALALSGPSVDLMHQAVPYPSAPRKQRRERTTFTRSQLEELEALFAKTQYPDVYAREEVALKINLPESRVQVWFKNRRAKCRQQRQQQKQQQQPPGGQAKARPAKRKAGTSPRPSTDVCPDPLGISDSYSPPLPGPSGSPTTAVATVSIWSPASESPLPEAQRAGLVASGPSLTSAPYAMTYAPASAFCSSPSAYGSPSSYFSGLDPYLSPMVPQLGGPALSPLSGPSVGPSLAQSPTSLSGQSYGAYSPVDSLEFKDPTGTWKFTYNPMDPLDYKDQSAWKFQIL", "conditions": "protein: recombinant; tags: N-terminal GST; dsDNA, one strand shown", "procedure,_shortened": "as §1"}}}
{"sequence": "GCTCCC", "values": [{"measurement": "binding signal", "setting": "FEV", "result": "1.28 fold enrichment (6-mer frequency, TF over GST control)"}, {"measurement": "binding signal", "setting": "ETV5", "result": "1.39 fold enrichment (6-mer frequency, TF over GST control)"}, {"measurement": "binding signal", "setting": "HSF1", "result": "1.07 fold enrichment (6-mer frequency, TF over GST control)"}, {"measurement": "binding signal", "setting": "SPIC", "result": "1.16 fold enrichment (6-mer frequency, TF over GST control)"}, {"measurement": "binding signal", "setting": "ELF4", "result": "1.32 fold enrichment (6-mer frequency, TF over GST control)"}, {"measurement": "binding signal", "setting": "ELK4", "result": "1.4 fold enrichment (6-mer frequency, TF over GST control)"}, {"measurement": "binding signal", "setting": "ETV2", "result": "1.32 fold enrichment (6-mer frequency, TF over GST control)"}, {"measurement": "binding signal", "setting": "ELF3", "result": "1.35 fold enrichment (6-mer frequency, TF over GST control)"}, {"measurement": "binding signal", "setting": "CRX", "result": "1.04 fold enrichment (6-mer frequency, TF over GST control)"}]}
